Data as given in PubChem BioAssay AID1159580 (chemical genetic matrix, 2015).
About 2,000 (36%) of roughly 5,500 compounds were called active. Inconclusive results (about 18%) are left out. Cut-off read from the data, not from the text of the source: active = normalized growth mostly below about 0.91 (no sharp cut-off); inconclusive = no clear call, values can overlap the other calls; inactive = mostly above about 0.92. The list shows a part of the results.

Assay: chemical genetic growth profiling, strain panel (AID 1159580);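 note: tested at 20 µM; growth read once vehicle control cultures reached saturation at 30 °C; 1 = growth at the plate median or of vehicle wells; lower values mean less growth of the strain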
Conditions: growth OD

Measured: normalized growth

O=C1C=CC(=C(c2ccc(O)cc2)c2ccc(O)cc2)C=C1
inactive: S. cerevisiae deletion strains, locus YJR075W, strain HOC1, active compounds read low 1.02 | S. cerevisiae deletion strains, locus YKL009W, strain mrt4, active compounds read low 0.995 | S. cerevisiae deletion strains, locus YKL068W, active compounds read low 0.997 | S. cerevisiae deletion strains, locus YKL085W, strain MDH1 (second series), active compounds read low 0.994 | S. cerevisiae deletion strains, locus YKL085W, strain MDH1, active compounds read low 0.994 | S. cerevisiae deletion strains, locus YKL160W, strain elf1, active compounds read low 1.01 | S. cerevisiae deletion strains, locus YKL190W, strain CNB1, active compounds read low 0.994 | S. cerevisiae deletion strains, locus YKR001C, strain vps1, active compounds read low 0.986 | S. cerevisiae deletion strains, locus YKR026C, strain gcn3, active compounds read low 0.975 | S. cerevisiae deletion strains, locus YKR091W, strain srl3, active compounds read low 0.989 | S. cerevisiae deletion strains, locus YLL001W, strain dnm1, active compounds read low 0.976 | S. cerevisiae deletion strains, locus YLL026W, active compounds read low 0.996 | S. cerevisiae deletion strains, locus YLL041C, strain sdh2, active compounds read low 0.991 | S. cerevisiae deletion strains, locus YLR027C, strain aat2, active compounds read low 0.998 | S. cerevisiae deletion strains, locus YLR039C, strain RIC1, active compounds read low 1.04 | S. cerevisiae deletion strains, locus YLR058C, strain SHM2, active compounds read low 0.991 | S. cerevisiae deletion strains, locus YLR102C, strain apc9, active compounds read low 0.994 | S. cerevisiae deletion strains, locus YLR113W, strain HOG1, active compounds read low 1.03 | S. cerevisiae deletion strains, locus YLR221C, strain rsa3, active compounds read low 0.983 | S. cerevisiae deletion strains, locus YLR258W, strain gsy2, active compounds read low 1.01 | S. cerevisiae deletion strains, locus YLR262C, strain YPT6 (second series), active compounds read low 0.972 | S. cerevisiae deletion strains, locus YLR262C, strain YPT6, active compounds read low 1.02 | S. cerevisiae deletion strains, locus YLR268W, strain sec22, active compounds read low 1.02 | S. cerevisiae deletion strains, locus YLR320W, strain mms22, active compounds read low 0.972 | S. cerevisiae deletion strains, locus YLR330W, strain CHS5, active compounds read low 0.995 | S. cerevisiae deletion strains, locus YLR342W, strain FKS1 (second series), active compounds read low 0.972 | S. cerevisiae deletion strains, locus YLR342W, strain FKS1, active compounds read low 0.991 | S. cerevisiae deletion strains, locus YLR357W, strain rsc2, active compounds read low 0.999 | S. cerevisiae deletion strains, locus YLR370C, strain arc18, active compounds read low 0.964 | S. cerevisiae deletion strains, locus YLR371W, strain rom2, active compounds read low 0.985 | S. cerevisiae deletion strains, locus YLR384C, strain iki3, active compounds read low 0.986 | S. cerevisiae deletion strains, locus YLR418C, strain cdc73, active compounds read low 0.999 | S. cerevisiae deletion strains, locus YML016C, strain PPZ1, active compounds read low 0.991 | S. cerevisiae deletion strains, locus YML032C, strain rad52, active compounds read low 0.98 | S. cerevisiae deletion strains, locus YML120C, strain ndi1, active compounds read low 1.01 | S. cerevisiae deletion strains, locus YML124C, strain tub3, active compounds read low 0.983 | S. cerevisiae deletion strains, locus YMR058W, strain fet3, active compounds read low 0.982 | S. cerevisiae deletion strains, locus YMR078C, strain ctf18, active compounds read low 0.98 | S. cerevisiae deletion strains, locus YMR125W, strain sto1, active compounds read low 0.974 | S. cerevisiae deletion strains, locus YMR129W, active compounds read low 0.987 | S. cerevisiae deletion strains, locus YMR205C, strain PFK2, active compounds read low 0.995 | S. cerevisiae deletion strains, locus YMR223W, strain ubp8, active compounds read low 0.982 | S. cerevisiae deletion strains, locus YMR231W, strain pep5, active compounds read low 0.98 | S. cerevisiae deletion strains, locus YMR263W, strain SAP30, active compounds read low 1.02 | S. cerevisiae deletion strains, locus YMR307W, strain GAS1, active compounds read low 0.945 | S. cerevisiae deletion strains, locus YNL067W, strain RPL9B, active compounds read low 1.03 | S. cerevisiae deletion strains, locus YNL071W, strain lat1, active compounds read low 0.971 | S. cerevisiae deletion strains, locus YNL128W, strain TEP1, active compounds read low 1.02 | S. cerevisiae deletion strains, locus YNL153C, strain GIM3, active compounds read low 1.01 | S. cerevisiae deletion strains, locus YNL183C, strain NPR1, active compounds read low 0.986 | S. cerevisiae deletion strains, locus YNL209W, strain ssb2, active compounds read low 0.985 | S. cerevisiae deletion strains, locus YNL233W, strain BNI4, active compounds read low 0.999 | S. cerevisiae deletion strains, locus YNL248C, strain rpa49, active compounds read low 0.966 | S. cerevisiae deletion strains, locus YNL250W, strain rad50, active compounds read low 0.984 | S. cerevisiae deletion strains, locus YNL271C, strain bni1, active compounds read low 0.992 | S. cerevisiae deletion strains, locus YNL298W, strain CLA4, active compounds read low 0.981 | S. cerevisiae deletion strains, locus YNL307C, strain MCK1, active compounds read low 0.98 | S. cerevisiae deletion strains, locus YNL322C, strain KRE1 (second series), active compounds read low 0.951 | S. cerevisiae deletion strains, locus YNL322C, strain KRE1, active compounds read low 1.01 | S. cerevisiae deletion strains, locus YNR049C, strain mso1, active compounds read low 0.979 | S. cerevisiae deletion strains, locus YNR052C, strain pop2, active compounds read low 0.966 | S. cerevisiae deletion strains, locus YOL006C, strain TOP1, active compounds read low 1.02 | S. cerevisiae deletion strains, locus YOL012C, strain htz1 1.83 | S. cerevisiae deletion strains, locus YOL147C, strain pex11, active compounds read low 0.985 | S. cerevisiae deletion strains, locus YOR001W, strain rrp6, active compounds read low 0.96 | S. cerevisiae deletion strains, locus YOR061W, strain CKA2, active compounds read low 1 | S. cerevisiae deletion strains, locus YOR069W, strain VPS5, active compounds read low 1.02 | S. cerevisiae deletion strains, locus YOR070C, strain gyp1, active compounds read low 1 | S. cerevisiae deletion strains, locus YOR080W, strain dia2, active compounds read low 0.986 | S. cerevisiae deletion strains, locus YOR083W, strain WHI5, active compounds read low 1.02 | S. cerevisiae deletion strains, locus YOR106W, strain vam3, active compounds read low 0.984 | S. cerevisiae deletion strains, locus YOR136W, strain idh2, active compounds read low 0.982 | S. cerevisiae deletion strains, locus YOR144C, strain elg1, active compounds read low 0.985 | S. cerevisiae deletion strains, locus YOR184W, strain ser1, active compounds read low 0.988 | S. cerevisiae deletion strains, locus YOR231W, strain MKK1, active compounds read low 1.04 | S. cerevisiae deletion strains, locus YOR265W, strain rbl2, active compounds read low 0.978 | S. cerevisiae deletion strains, locus YOR270C, strain vph1, active compounds read low 0.926 | S. cerevisiae deletion strains, locus YOR290C, strain snf2, active compounds read low 1.01 | S. cerevisiae deletion strains, locus YOR316C, strain cot1, active compounds read low 0.984 | S. cerevisiae deletion strains, locus YPL051W, strain arl3, active compounds read low 0.987 | S. cerevisiae deletion strains, locus YPL055C, strain LGE1, active compounds read low 1.06 | S. cerevisiae deletion strains, locus YPL078C, strain atp4, active compounds read low 0.973 | S. cerevisiae deletion strains, locus YPL106C, strain sse1, active compounds read low 0.994 | S. cerevisiae deletion strains, locus YPL240C, strain hsp82, active compounds read low 0.973 | S. cerevisiae deletion strains, locus YPL241C, strain CIN2, active compounds read low 1.02 | S. cerevisiae deletion strains, locus YPL256C, strain CLN2, active compounds read low 1.05 | S. cerevisiae deletion strains, locus YPR119W, strain clb2, active compounds read low 0.979 | S. cerevisiae deletion strains, locus YPR141C, strain kar3, active compounds read low 0.992 | S. cerevisiae deletion strains, locus YPR163C, strain tif3, active compounds read low 0.989 | S. cerevisiae deletion strains, locus YPR167C, strain met16, active compounds read low 0.991 | S. cerevisiae deletion strains, strain wtn01, active compounds read low 0.991 | S. cerevisiae strains, strain wild type, active compounds read low 0.994
